# The entries come from a sample that favours hits as a whole.
# SF1 inhibitor = inhibitors of human SF-1, primary screen, cell-based, CHO-K1, Gal4-SF-1 LBD, luciferase luminescence | Steroidogenic factor 1 (Homo sapiens), Q13285 | CHO-K1 Gal4-SF-1 LBD luciferase reporter | inhibition, % at 10 µM | actives 0.55% (n = 65,000);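 active means inhibition above the mean inhibition of all tested compounds plus 3 SD, cut at about 48% in these data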;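 further: 0% = SF-1 transfected cells with DMSO and 100% = mock-transfected cells lacking SF-1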
# Target sequence (Q13285 whole entry, looked up, the tested form may be a part): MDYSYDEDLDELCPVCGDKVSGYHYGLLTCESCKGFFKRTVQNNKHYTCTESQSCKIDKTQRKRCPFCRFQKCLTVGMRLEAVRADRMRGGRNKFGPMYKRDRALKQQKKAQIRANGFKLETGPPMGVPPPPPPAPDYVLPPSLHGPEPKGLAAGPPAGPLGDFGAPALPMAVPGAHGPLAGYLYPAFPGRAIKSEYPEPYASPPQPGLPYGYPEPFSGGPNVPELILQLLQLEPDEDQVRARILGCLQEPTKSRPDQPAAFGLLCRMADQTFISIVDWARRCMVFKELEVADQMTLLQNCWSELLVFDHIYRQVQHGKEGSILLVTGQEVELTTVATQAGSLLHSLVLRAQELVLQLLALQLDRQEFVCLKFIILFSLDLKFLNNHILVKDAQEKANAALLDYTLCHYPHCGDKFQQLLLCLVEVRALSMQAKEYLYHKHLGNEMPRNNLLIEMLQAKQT
# Active calls of the source: *.
SMILES,SF1 inhibitor
CCNc1nc(N)c(C(=O)c2ccc(Cl)s2)s1,-31
O=C(c1cnsn1)N1CCN(c2ccccn2)CC1,-4
CCC(C)(C)NC(=O)C(c1ccccc1F)N(Cc1ccco1)C(=O)Cn1nnc2ccccc21 (configuration not stated),3
COC(=O)c1ccc(NC(=O)c2ccc3c(c2)OCO3)cc1,-53
COc1ccc(N2CC(C(=O)Nc3ccc(N4CCOCC4)cc3)CC2=O)cc1 (configuration not stated),3
O=C(NC12CC3CC(CC(C3)C1)C2)c1ccc(S(=O)(=O)N2CCOCC2)cc1,-2
COc1ccc(OCc2cccc(C(=O)O)c2)cc1,94*
CC(=O)n1c2ccccc2c2c(C#N)c(N3CCCCC3)sc21,-51
c1ccc(-c2nc3ccccc3s2)nc1,-60
CCOc1ccc(-c2nc(CSCC(=O)NCc3ccco3)c(C)o2)cc1,94*
CCOC(=O)N1CCC(Nc2nc3ccccc3nc2NS(=O)(=O)c2ccc(Cl)cc2)CC1,-54
O=C(c1ccc2c3c(cccc13)C(=O)N(O)C2=O)N1CCCCC1,66*
COc1ccccc1-c1nn2c(-c3ccco3)nnc2s1,-59
Oc1ccc(-c2nnc(SCC3CCCCC3)o2)cc1,-64
Clc1cc(Cl)c2nc(N3CCOCC3)sc2c1,-58
COc1ccc(OC)c(S(N)(=O)=O)c1,-13
CCOc1ccc(C(C)=O)cc1CSc1nnc(-c2cccs2)n1CC1CCCO1 (configuration not stated),7
O=C(Nc1ccc2sccc2c1)c1ccc(Cl)s1,-60
COc1ccc(Cn2c(C3CC3)nc3ccc(NC(=O)c4ccco4)cc3c2=O)cc1,-59
CCCCCCC1C(C#N)=C(N)OC2=C1C(=O)CC(C)(C)C2 (configuration not stated),-7
O=C(Nc1ccc(SC(F)F)cc1)c1ccc2nccnc2c1,18
c1ccc2nc(-c3nc4ccccc4o3)ccc2c1,64*
Cc1nc(-c2ccccc2)sc1C(N)=O,3
Cc1sc2ncnc(-n3cnc4ccccc43)c2c1C,7
O=C(Cn1nc(Cc2cccnc2)c2ccccc2c1=O)NCc1ccc2c(c1)OCO2,-4
SMILES,SF1 inhibitor
CCOc1cc(C(=O)Nc2ccc(S(=O)(=O)N3CCOCC3)cc2)cc(OCC)c1OCC,-12
CC(=O)NCCc1nc2ccccc2n1Cc1ccccc1,32
COc1cc2nc(=S)n3[nH]c(CCn4nc(C)cc4C)nc3c2cc1OC,61*
CCOC(=O)c1sc2ncn(CC(=O)N(CC)CC)c(=O)c2c1C,17
COc1ccc2[nH]c3nc(SC(C)C)nnc3c2c1,63*
COc1ccccc1N1CCN(c2ccc(-c3ccccc3)nn2)CC1,12
CCOc1ccc2[nH]c(=O)c(CN(CCO)C(=O)c3ccc(F)cc3)cc2c1,-10
Cc1cccc(CN2CCN(CC(=O)NCc3ccc(F)cc3)C2=O)c1,3
COc1ccc(C(=O)Nc2ccccc2-c2nnn(CC(=O)NCc3ccco3)n2)cc1,8
CCc1ccc2oc(-c3cc(N)ccc3O)nc2c1,56*
CC(CCc1ccccc1)NC(=O)c1cc2sccc2n1C (configuration not stated),4
c1ccc(N2CCN(c3nc4cc5c(cc4s3)OCCO5)CC2)cc1,-61
CC1CC(=O)N(CC(=O)Nc2ccc3c(c2)OCCO3)c2ccccc2S1 (configuration not stated),0
COc1ccc(-c2cc3nc4n(c(=O)c3s2)CCOC4)cc1,56*
CCc1nc(NCc2ccccn2)c2oc3ccccc3c2n1,14
CC12CC(NC(=O)N1c1ccc(C(=O)N3CCN(c4ccc(F)cc4)CC3)cc1)c1ccccc1O2 (configuration not stated),-2
COc1ccc(CN(C(=O)c2ccccc2OC)C2CCS(=O)(=O)C2)cc1 (configuration not stated),8
COc1cc2c(cc1NC(=O)c1cncc(Br)c1)oc1ccccc12,-2
O=c1c(-c2ccc(F)cc2)coc2c3c(ccc12)OCCO3,-63
COc1ccc(OC)c(N(CC(=O)N2CCN(c3cc(Cl)ccc3C)CC2)S(C)(=O)=O)c1,12
COc1ccc(NC(=O)CN2CCN(CC(=O)Nc3ccccc3F)CC2)cc1OC,-13
CCC(C)NS(=O)(=O)c1ccc(NC(=O)c2c(-c3ccccc3)noc2C)cc1 (configuration not stated),-11
COc1cc2c(C#N)c(N3CCc4ccccc4C3)nc(N)c2c(N)n1,-8
COc1ccc(C(=O)/C=C/Nc2cccc(C)n2)cc1OC,-88
O=C(O)c1ccc2c(c1)C(=O)N(Cc1ccccc1)C2=O,-5
SMILES,SF1 inhibitor
CCOc1ccc2[nH]c(S(=O)(=O)CC)nc2c1Cl,-9
Cc1cc(C(=O)CSc2nncs2)c(C)n1-c1ccc2c(c1)OCO2,-69
CC(NC(=O)C1CCC(=O)N1Cc1ccc(F)cc1)c1ccc2c(c1)OCCO2 (configuration not stated),-9
COCCN(CC(=O)NCc1ccccc1)C(=O)CCC(=O)Nc1nccs1,-15
COc1ccc(C(=O)Nn2c(SCC(=O)NCC3CCCO3)nc3ccccc3c2=O)cc1 (configuration not stated),67*
CCOC(=O)N1CCN(C(=O)CSc2ncccn2)CC1,3
O=C(c1ccc(F)cc1F)N(Cc1ccccn1)Cc1ccco1,-1
COc1ccc(N(CC(=O)NC2CCCCC2)S(=O)(=O)c2cccnc2)cc1,8
CC(=O)c1c(C)nc2nonc2c1N,4
COc1cccc2c1C(=O)c1c(O)c3c(c(O)c1C2=O)C[C@@](O)(C(C)=O)C[C@@H]3O[C@H]1C[C@H](N)[C@H](O)[C@H](C)O1,89*
Clc1ccc2oc(-c3ccccn3)nc2c1,-59
C=C(C)CSC1=C(C#N)C(c2ccccc2)CC(=O)N1 (configuration not stated),10
Cc1c(C(=O)N2CCCC2)oc2c1-c1[nH]ncc1CC2,7
COc1ccc(-n2c(C)cc(C(=O)Cn3c(NCCO)nc4ccccc43)c2C)cc1,-10
CCC(CC)C(=O)NCCc1cc2ccc(C)c(C)c2[nH]c1=O,4
CCOC(=O)C1CCCN(C(=O)C2CCN(S(=O)(=O)c3cnc[nH]3)CC2)C1 (configuration not stated),-23
CC1=C(C(=O)OC(C)C)C(c2cccs2)C2=C(CCCC2=O)N1 (configuration not stated),-6
Cc1nnc(Sc2nc(Sc3nnc(C)s3)nc(N3CCN(C)CC3)n2)s1,96*
Cc1cc(C(=O)OCC(=O)N2CCc3ccccc32)c(C)o1,-54
C=CCn1c(NC(=O)c2ccco2)c(S(=O)(=O)c2ccccc2)c2nc3ccccc3nc21,-3
COC(=O)c1cc2sc(Cl)cc2n1CC(=O)N1CCCc2ccccc21,2
Cc1cc(C)n2cc(CSc3nnnn3C)nc2n1,-7
COc1ccc2c(Cl)c(C(=O)NC3CCS(=O)(=O)C3)sc2c1 (configuration not stated),-50
Cc1ccnc2ccc(-c3nc4ccccc4o3)cc12,-56
COC(=O)c1[nH]c2ccccc2c1NC(=O)CN1CCN(c2cccc(Cl)c2)CC1,-20
CCOC(=O)c1ccc(N2CC(O)=C(c3nc4ccccc4c(=O)[nH]3)C2=N)cc1,0
Cc1nnc(N2CCOCC2)c2ccccc12,-2

# From PubChem
